# An excerpt weighted towards active compounds, which were near 2.3% of everything screened.
# CHO-K1 Ca ag: nonselective activator or artifact in parental CHO-K1 cells. Fluo-8 calcium fluorescence; scaled to maximal ATP response, vehicle zero. activation, % at 3 µM. 360,000 tested, 0.48% active; in the data active = activation above about 15%;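 note: untransfected CHO-K1 host cells lacking M1 receptor as counterscreen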
# M1 PAM parental: nonselective activator or artifact in parental CHO-K1 calcium assay; ATP EC20, Fluo-8 calcium fluorescence; 0% at ATP EC20, 100% at ATP max; activation, % at 3 µM; 360,000 tested, 0.02% active; AID 602247;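 active = activation above the run cutoff, the mean activation of all test compounds plus 3 SD, cut at about 40% in these data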;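 note: peak over basal fluorescence ratio in a 140 s read after ATP addition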
# CHRM1 antagonist: antagonists of human M1 muscarinic receptor; CHO-K1 hM1, Fluo-8 calcium fluorescence, ACh EC80 antagonist; inhibition, % at 3 µM; 360,000 tested, 1.3% active; AID 588852;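 active = percent inhibition above its own plate's cutoff, namely the mean of that plate's compound wells plus 3 SD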;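 note: peak over basal fluorescence ratio during 140 s after agonist addition; 0% = ACh EC80 plus DMSO and 100% = DMSO alone without agonist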
# Target sequence (P11229 whole entry, looked up): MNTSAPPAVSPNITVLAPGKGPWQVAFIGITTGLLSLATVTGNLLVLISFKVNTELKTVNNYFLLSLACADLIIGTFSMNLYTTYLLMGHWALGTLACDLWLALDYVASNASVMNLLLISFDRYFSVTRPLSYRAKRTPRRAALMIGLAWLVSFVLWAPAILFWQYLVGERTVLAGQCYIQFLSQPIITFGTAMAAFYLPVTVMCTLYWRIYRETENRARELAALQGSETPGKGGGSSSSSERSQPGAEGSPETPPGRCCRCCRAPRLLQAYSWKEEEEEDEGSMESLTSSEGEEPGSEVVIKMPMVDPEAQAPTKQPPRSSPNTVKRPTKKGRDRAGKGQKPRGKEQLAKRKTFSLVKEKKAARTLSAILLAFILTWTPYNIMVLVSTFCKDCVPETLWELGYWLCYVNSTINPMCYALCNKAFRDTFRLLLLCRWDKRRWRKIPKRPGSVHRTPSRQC
# M1 ag: activates human CHRM1 receptor; P11229; 360,000 tested, 0.33% active; CHO-K1 hM1, Fluo-8 calcium fluorescence, agonist mode; 0% DMSO, 100% acetylcholine EC100; activation, % at 3 µM;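 active = activation above the run's mean compound activation plus 3 SD, cut at about 16% in these data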;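 note: peak over basal fluorescence ratio within a 140 s kinetic read after compound addition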
# CHO-K1 Ca antag: counter-screen for M1 antagonists: effect in parental CHO-K1 cells; ATP-induced calcium, Fluo-8 fluorescence; inhibition, % at 3 µM; 360,000 tested, 0.6% active;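 active = inhibition above a per-plate cutoff, the plate's mean sample inhibition plus 3 SD, cut at about 24% in these data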;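 note: 0% = DMSO plus EC80 ATP and 100% = DMSO alone without ATP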
# M1 PAM: potentiates human M1 receptor response to acetylcholine; 360,000 tested, 0.088% active; activation, % at 3 µM; CHO-K1 hM1, Fluo-8 calcium fluorescence, ACh EC20; 0% = ACh EC20, 100% = maximal ACh; in the data active = activation above about 19%, passing the limit was not always enough
# Active calls of the source: *; x = not tested or not shown; ! = a repeat was not active.
SMILES,CHO-K1 Ca ag,M1 PAM parental,CHRM1 antagonist,M1 ag,CHO-K1 Ca antag,M1 PAM
CN1CCC(O)(c2ccc(Cl)cc2)C(C(=O)c2ccc(Cl)cc2)C1 (stereo not given),-1,-4,30*,-10,9,-25
C[C@H](CO)N1C[C@H](C)[C@@H](CN(C)C(=O)Oc2ccc3ccccc3c2)OCc2cn(nn2)CCCC1=O,0,11,-6,-8,5,-1
O=C(/C=C/c1ccc(F)cc1)NC(=S)N1C[C@H]2C[C@H](C1)c1cccc(=O)n1C2,1,13,-5,-7,-1,2
CN1CN(c2ccccc2)C2(CCN(CCCSc3ccccc3NC(=O)/C=C/c3ccccc3)CC2)C1=O,62*,-26,55*,47*,35*,-34
Cc1ccc(C(O)(c2ccc(C)c(C)c2)C2CN3CCC2CC3)cc1C (stereo not given),1,6,12,-9,10,-6
CC1(C)CN=C(Nc2ccc(F)c(F)c2)S1,23*,21,-13,20*,-12,6
N#Cc1ccc(NC(=O)CN2CCCC2)cc1Cl,3,9,-1,-5,-14,1
C/C=C1/C[N+]2(C)CCC34C(=C(C=O)[C@H]1C[C@@H]32)Nc1ccccc14 (stereo not given in full),0,2,-24,-1,8,-2
Fc1ccc(C(OCCN2CCN(CCCc3ccccc3)CC2)c2ccc(F)cc2)cc1,1,11,26,-7,4,-20
CC(C)Nc1ccc(Nc2ccccc2)cc1,0,2,53*,-8,3,-25
CC(=O)N1Cc2cnnn2-c2ccccc2C1C#N (stereo not given),0,-13,8,-6,-1,-6
CC1=C2[C@@H]3OC(=O)[C@H](C)C3CC[C@@]2(C)C=CC1=O (stereo not given in full),1,14,-11,-3,-9,6
Fc1ccc(C(OCCN2CCCC2)c2ccc(Br)cc2)cc1 (stereo not given),2,8,81*,-8,-4,-23
Clc1cc(Cl)c(-c2cc(Cl)c(Cl)cc2Cl)cc1Cl,0,-3,-11,-3,-8,-1
CCOC(=O)CC(SP1(=S)OCC2(CC=CCC2)CO1)C(=O)OCC (stereo not given),10,-6,24*,1,-1,-21
CC12CCC(O)CC1CCC1C2CCC2(C)C(C(=O)CO)CCC12 (stereo not given),5,1,-12,6,-6,2
O=[N+]([O-])NC1=NCCN1Cc1ccc(Cl)nc1,0,18,-25,-1,-5,4
Cc1nc2ccccc2c(=O)n1-c1cc([N+](=O)[O-])cc([N+](=O)[O-])c1,2,-2,-11,0,-8,3
CC1CC(C)OP(=O)(OCCC#N)O1 (stereo not given),0,1,-15,1,-8,7
O=C(c1ccc(Cl)cc1)C1CCCN(Cc2ccc3ncccc3c2)C1 (stereo not given),7,2,81*,0,-6,-20
CC(=O)Nc1cc([As](=O)(O)O)ccc1O,0,6,-18,20*,-11,-6
CCOC(=O)C1(CCc2ccccc2)CCN(C2CCSCC2)CC1,0,-1,52*,-5,1,-22
NCCc1ccc(OCc2ccccc2)c(OCc2ccccc2)c1,16*,7,-4,13,5,11
CN(C(=O)Cc1ccc2c(c1)OCO2)C1CCCN(Cc2ccccc2F)C1 (stereo not given),1,13,46*,-7,0,-27
CN(CCOc1ccc(C=C2C(=O)NC(=O)NC2=O)cc1)c1ccccn1,1,6,16,-7,-10,-7
SMILES,CHO-K1 Ca ag,M1 PAM parental,CHRM1 antagonist,M1 ag,CHO-K1 Ca antag,M1 PAM
C[N+]1([O-])[C@@H]2CC(OC(=O)[C@H](CO)c3ccccc3)C[C@H]1[C@@H]1O[C@@H]12 (stereo not given in full),0,-6,100*,-9,9,-26
Fc1ccc(C(OCCN2CCCC2)c2ccc(F)cc2)cc1,1,6,79*,-9,-1,-23
Cc1ccc(OP2(=O)Nc3cc(C)c(C)cc3S2)cc1 (stereo not given),0,15,-13,-1,-14,9
S=C(NCCc1ccccc1)N1Cc2cc(N3CCCCC3)ccc2-n2nncc2C1,1,15,16,-8,-1,-12
O=C(c1ccc2c(c1)OCO2)C1CCCN(Cc2ccc(F)c(F)c2)C1 (stereo not given),0,15,70*,-7,-12,-24
C1CCC2CCCCC2C1 (stereo not given),0,-8,-6,-1,-6,3
Oc1cc(Cl)c(Cl)c(Cl)c1,15,-13,23*,1,0,-20
COC1=CC(=O)OC(/C=C/c2ccccc2)C1 (stereo not given),0,-9,-21,-1,46*,-3
Fc1cccc(CNCCc2c[nH]c3ccccc23)c1,0,-2,-2,-4,3,3
CN1OC[C@@H]2CN[C@H](c3ccc(Br)cc3)C[C@@H]21,0,10,-10,1,-7,5
N#CC1c2ccccc2-n2nncc2CN1C(=O)c1ccccc1F (stereo not given),0,14,-6,-6,4,10
Cc1ccc(OC(=O)N(C)C[C@@H]2OCc3cnnn3CCCC(=O)N([C@@H](C)CO)C[C@@H]2C)cc1,1,12,-12,-5,-16,8
Cc1nc2ccc(Br)cc2c(=O)n1-c1ccc([N+](=O)[O-])c(C(F)(F)F)c1,13,-11,36*,5,19,-13
CC1(C)CSC(Nc2ccc(F)c(Cl)c2)=N1,2,1,1,-4,1,-6
CC(C)(C)C(=O)OC[N+](C)(C)CCOC(=O)C(O)(c1ccccc1)C1CCCC1 (stereo not given),1,24,98*,-7,-16,-25
FC(F)(F)c1ccc2c(c1)N(CCCN1CCN(CCCl)CC1)c1ccccc1S2,0,10,42*,-5,4,-18
COC(=O)C1=C(c2cccc(OCc3ccccc3)c2)C[C@@H]2CC[C@H]1N2C(=O)NCc1ccc(F)cc1,0,-2,38*,-13,-6,-34
CC1=C(O)C(=O)C=C2C1=CC=C1C2(C)CCC2(C)C3CC(C)(C(=O)O)CCC3(C)CCC12C (stereo not given),6,6,35,0,37*,-6

# Source: PubChem BioAssay (The Scripps Research Institute Molecular Screening Center)
